This passage reports max fluorescein-equivalent concentration results from PubChem BioAssay AID593 (National Center for Advancing Translational Sciences (NCATS), 2007).

Hit rate of the full screen: of about 59,000 compounds, about 540 (0.92%) were called active. Not shown: some 33% with an inconclusive outcome. Cut-off read from the data, not from the text of the source: active = max fluorescein-equivalent concentration above about 10 nM; inconclusive = between about 1.1 nM and that limit; inactive = weaker than that. The entries come from a sample that favours actives as a whole.

The assay in a line: qHTS Assay for Spectroscopic Profiling in Fluorescein Spectral Region. The following applies: Compound autofluorescence, 480/540 nm; max fluorescein-equivalent concentration: stronger effect = higher value; outcome: fluorescein-equivalent. An excerpt: NIH Molecular Libraries Screening Centers Network [MLSCN]
NIH Chemical Genomics Center [NCGC]
Occasionally, the artifactual effect may originate from the compound's own spectral or other biophysical properties which generally tend to track its assay concentration. Pre-screening/profiling the library with respect to the compounds' spectral properties should help one exclude false positives early on. While the most informative fluorescent profiling data set is obtained by performing a full excitation and emission scan of each well by using a monochromator-based plate reader, such an approach is practical only on a very limited scale as scanning each well requires long time. An alternative approach, applied here, is to perform plate reader scans using selected excitation and emission wavelength pairs to generate a multidimensional relational database that correlates compound concentration and the respective relative fluorescence intensity at a given wavelength set. A standard curve of fluorescein present on each plate as six-point concentration series, was used to compute a normalized fluorescence response, termed dye-equivalent concentration, for each compound at each concentration.
NCGC Assay Protocol Summary:
100 mM Tris buffer, pH 8.0
The wells in columns 1 through 4 of a Kalypsys polypropylene 1536-well compound plate were filled with standard solutions of fluorophore corresponding to the spectral region of interest. Solutions of Fluorescein were placed in the following wells: Q1, R1: 3 mM, Q2, R2: 300 uM, Q3, R3: 30 uM, Q4, R4: zero (DMSO), S1, T1: 3 uM, S2, T2: 900 nM, S3, T3: 300 nM, S4, T4: zero (DMSO).
Six uL of buffer were dispensed to 1536-well Greiner black plates. Compounds and dye standards (23 nL) were transferred via Kalypsys PinTool. The plates were incubated for 15 min at room temperature, and then read on ViewLux (Perkin-Elmer) High-throughput CCD imager using 480 nm and 540 nm excitation and emission filter set.
Keywords: NIH Roadmap, MLSCN, MLI, MLSMR, qHTS, NCGC, Fluorescein, Fluorescent Profiling.
For the compound `COCCn1c(=O)c(CCc2ccccc2)nc2cncnc21`, the max fluorescein-equivalent concentration entry was “inactive”.
Then `CC1(C)Cc2ccccc2-c2nnc(-c3cccc(O)c3)n21`, with “inactive”; and `COc1ccccc1CCn1c(=O)c(-c2cn(C)c3ccccc23)nc2cncnc21`, with “inactive”.
Then `COCCCn1c2nc3ccccc3nc2c2c(=O)n(Cc3ccc(Cl)cc3)c(C)nc21`, with “inactive”.
As to `O=c1[nH]c(=O)n([C@H]2C[C@H](O)[C@H](CO)O2)cc1Br`, the max fluorescein-equivalent concentration result was “inactive”.
Then `NC(=O)C1CCN(C(=O)c2ccc(C(F)(F)F)cc2)CC1`, with “inactive”; and `CC(C)CSC[C@@H]1O[C@H](n2cnc3c(N)nccc32)[C@H](O)[C@@H]1O`, with “inactive”.
Then `COc1ccc(C(=O)N2CCC[C@@]3(CCN(C(=O)NC(C)C)C3)C2)cc1`, with “inactive”; and `FC(F)(F)c1ccccc1-c1cc(NCc2ccccc2)ncn1`, with “inactive”; and `CCCCC(=O)Nc1ccc(C(=O)NCCCn2ccnc2)cc1`, with “inactive”.
Then `O=C(c1ccco1)N1CCC2(CC1)CN(c1ncccn1)C2`, with “inactive”; and `CC(C)CNC(=O)C1CCCN(S(=O)(=O)c2ccc(-n3cnnn3)cc2)C1` (centres undefined), with “inactive”.
`CC1(C)S[C@@H]2[C@@H](NC(=O)[C@@H](N)c3ccccc3)C(=O)N2[C@H]1C(=O)O`: the max fluorescein-equivalent concentration result was “inactive”.
With `COc1cccc(Cn2c(=O)c(-c3cc(F)cc(F)c3)nc3cnc(OC)nc32)c1`, the max fluorescein-equivalent concentration result was “inactive”.
Then `O=C(O)CS(=O)c1ccc2c3c(cccc13)C(=O)c1ccccc1-2` (centres undefined), with 14 nM (active).
The entry for `COC(=O)c1c(NC(=O)CSc2nc3c(c(=O)n(C)c(=O)n3C)n2C(C)C)sc(C)c1C` is “inactive”; for `CN(C)CCSS(=O)(=O)O` it is “inactive”.
Then `C=CCn1c(COc2ccccc2C)nnc1SCC(=O)O`, with “inactive”.
On to `CC(C)NC(=O)N1CC[C@@]2(CCCN(C(=O)c3cccn3C)C2)C1`, for which the max fluorescein-equivalent concentration result was “inactive”.
Then `Cc1cc(C(F)(F)F)nn1CC(=O)N1CCCC1`, with “inactive”; and `CCn1c(COc2ccc(OC)cc2)nnc1SCC(=O)Nc1cc(OC)ccc1OC`, with “inactive”; and `Clc1ccc(C(c2ccc(Cl)cc2)n2cc[n+](C[C@@H](OCc3ccc(Cl)cc3Cl)c3ccc(Cl)cc3Cl)c2)cc1`, with “inactive”.
The entry for `O=c1[nH]c(-c2ccccc2)c(-c2ccccc2)[nH]1` is “inactive”; for `CCOC(=O)c1cc2n(c1C)-c1ccccc1C2=O` it is “inactive”.
The entry for `COc1ccc2nc(NC3=NCN(CC4CCCO4)CN3)nc(C)c2c1` (centres undefined) is “inactive”; for `O=C(Nc1ccc(S(=O)(=O)N2CCCCC2)cc1)c1cnccn1` it is “inactive”.
Consider `COc1ccccc1N1CCN(Cc2nnnn2CCc2ccccc2)CC1`, for which the max fluorescein-equivalent concentration result is “inactive”.
In the case of `CCOc1ccc(N=NS(=O)(=O)O)cc1`, the max fluorescein-equivalent concentration result is “inactive”.
The entry for `FC(F)(F)c1nnc2sc(-c3ccco3)nn12` is “inactive”; for `CCOC(=O)C1C(=O)NC(N2CCN(c3ccccc3)CC2)=NC1c1ccco1` (centres undefined) it is “inactive”.
The entry for `CC(C)c1nc2oc3c(N4CCN(C)CC4)ncnc3c2c2c1CCC2` is “inactive”; for `COc1ccc2oc(=O)c(C(=O)N3CCCc4ccccc43)cc2c1` it is “inactive”; for `CCn1c(=N)c(S(=O)(=O)c2ccc(F)cc2)cc2c(=O)n3ccccc3nc21` it is 29 nM (active).
The entry for `CN1CCN(CC(=O)C23CC4CC(CC(C4)C2)C3)CC1` is “inactive”; for `Oc1ccc2ccccc2c1C=NCc1c(O)ccc2ccccc12` it is “inactive”; for `COc1ccc(C(c2nnnn2Cc2cccs2)N2CCN(c3ccccc3)CC2)cc1OC` (centres undefined) it is “inactive”.
As for `O=c1c(-c2ccc(F)cc2)nc2cnc(N3CCNCC3)nc2n1Cc1cccs1`, the max fluorescein-equivalent concentration result was “inactive”.
Then `Oc1ccccc1CNCc1ccccc1O`, with “inactive”; and `CC(=O)c1cc(C#N)c(SCC(=O)C(C)(C)C)nc1C`, with “inactive”.
Then `O=CN1CCN(C2CC(=O)N(c3ccc4c(c3)OCO4)C2=O)CC1` (centres undefined), with “inactive”; and `COc1ccc(C(=O)N/N=C2/C(=O)c3c(C)cc(C)cc3CC2(C)C)cc1`, with “inactive”.
For `c1ccc2sc(SCCSc3nc4ccccc4s3)nc2c1`, the max fluorescein-equivalent concentration entry is “inactive”.
Then `CCOC(=O)c1cc2ccccc2nc1C`, with “inactive”; and `CCC1=C(C(=O)OC)C(c2cc(OC)ccc2OC)C(C#N)=C(N)O1` (centres undefined), with “inactive”.
The entry for `CCc1cccc(C)c1NC(=O)CSc1nnc(-c2ccco2)n1N` is “inactive”; for `CCOCCOC(=O)C1=C(C)N(C)C(=O)NC1c1ccccc1F` (centres undefined) it is “inactive”; for `Cc1cc(C)cc(NC(=O)C2CCN(c3nc(C)cc(C)n3)CC2)c1` it is “inactive”.
The figure for `Cc1cc2c(=O)n(C)c(SCC(=O)c3cc4ccccc4o3)nc2s1` is 13 nM (active); for `O=C(c1ccc([N+](=O)[O-])cc1)[C@@H](Br)[C@@H](Br)c1ccnc2ccccc12` it is “inactive”.
Turning to `CCCN1CC=C2C(C#N)=C(N)C(C#N)(C#N)C(c3cc(OC)ccc3OC)C2C1` (centres undefined), the max fluorescein-equivalent concentration is 10 nM (active).
Then `CCCOc1ccccc1-c1nc(SCCC(=O)O)n[nH]1`, with “inactive”; and `O=C(O)[C@H](CCc1ccccn1)c1ccccc1`, with “inactive”.
With `COC(=O)C(C)N(C#N)c1nc(C)nc(C)n1` (centres undefined), the max fluorescein-equivalent concentration entry was “inactive”.
Then `CC[C@H](c1ccccc1)c1cc(C(C)(C)C)cc(C(C)(C)C)c1O`, with “inactive”; and `O=S(=O)(O)c1ccc(O)c2ncccc12.O=S(=O)(O)c1ccc(O)c2ncccc12.[Zn]`, with “inactive”.
In the case of `COCCn1c(=O)c(CCc2ccccc2)nc2cnc(N3CCNCC3)nc21`, the max fluorescein-equivalent concentration result is “inactive”.
`Cc1ccc(-c2noc(CN3CCN(Cc4ccccc4)CC3)n2)cc1`: the max fluorescein-equivalent concentration result is “inactive”.
Then `COc1ccc(-c2c3c(=O)n(C)c(=O)n(C)c3cn2NC(C)=O)cc1`, with “inactive”; and `C[C@H]1O[C@@H](CC(=O)O)Cc2c1c(O)c1c(O)cc(-c3cc(=O)c4c(=O)c5c(c(=O)c=4c3=O)C[C@H](CC(=O)O)O[C@@H]5C)c(O)c1c2O`, with “inactive”.
The entry for `Cc1cc(NC(=O)Nc2ccccc2)n(-c2ccccc2)n1` is “inactive”; for `COC(=O)C1=C(C)OC(N)=C(C#N)C1c1cc(OC)ccc1OC` (centres undefined) it is “inactive”.
Then `CN(C)CCCn1c2ccccc2c2cnccc21`, with “inactive”.
Consider `CC1CN(C2CCN(C(=O)COc3ccccc3)CC2)CC(C)O1` (centres undefined), for which the max fluorescein-equivalent concentration entry was “inactive”.
Then `CCCCCC(=O)Nc1ccc2oc(-c3ccncc3)nc2c1`, with “inactive”.
`COc1ccc(-c2cc(C(F)(F)F)nc(SCCC(=O)NCc3ccco3)n2)cc1`: the max fluorescein-equivalent concentration entry is “inactive”.
On to `CCN(CC)C(=O)C1CCC(C)(C(=O)O)C1(C)C` (centres undefined), for which the max fluorescein-equivalent concentration result is “inactive”.
Then `CCCC(=O)Nc1cc(OCC)c(NC(=O)NC2CCCCC2)cc1OCC`, with “inactive”.
The entry for `S=c1[nH]nc(SCc2ccccc2Cl)c2[nH]cnc12` is “inactive”; for `COc1ccc(-c2nc3cnc(Oc4ccccc4)nc3n(Cc3cccs3)c2=O)cc1` it is “inactive”.
Then `COC(=O)N1CCC[C@@]2(CCN(C(=O)NC(C)C)C2)C1`, with “inactive”.
With `Cc1ccc(SCCN2C(=O)NC(C)(C)C2=O)cc1`, the max fluorescein-equivalent concentration result was “inactive”.
Then `CCOc1ccc2[nH]c(=O)c(CN(CCCO)C(C)=O)cc2c1`, with “inactive”.
Then `CCOCCCNS(=O)(=O)Cc1ccccc1`, with “inactive”.
Take `CC(C)N(C(=O)COC(=O)c1ccccc1C(=O)N1CCN(c2ccc(F)cc2)CC1)C(C)C`: the max fluorescein-equivalent concentration entry was “inactive”.
The entry for `CCn1c(=N)c(C(=O)NCCCOC)cc2c(=O)n3cccc(C)c3nc21` is “inactive”; for `O=C(CNS(=O)(=O)c1cccc(C(F)(F)F)c1)Nc1ccccc1F` it is “inactive”.
The entry for `CC(C)c1ccc(-c2nn[nH]n2)cc1` is “inactive”; for `Cc1cc(C)c2cc(CN(Cc3cccs3)Cc3nnnn3CC3CCCO3)c(=O)[nH]c2c1` (centres undefined) it is “inactive”; for `O=C(O)[C@@H](S)[C@H](S)C(=O)O` it is “inactive”.
The entry for `Cc1cccc2cc(C#N)c(N3CCCC3)nc12` is “inactive”; for `Cc1ccc2c(c1)C(O)(CC(=O)c1cccnc1)C(=O)N2` (centres undefined) it is “inactive”; for `Clc1ccc(C=Nc2ccc3c(c2)Cc2ccccc2-3)c(Cl)c1` it is “inactive”.
For `CC1(C)Cc2cccc(OCC(=O)Nc3nccs3)c2O1`, the max fluorescein-equivalent concentration result was “inactive”.
Then `COc1ccccc1NC(=O)CSc1nc2sc(C)c(C)c2c(=O)n1Cc1ccco1`, with “inactive”; and `COC(=O)c1ccc2c(=O)n(CC3CCCO3)c(=S)[nH]c2c1` (centres undefined), with “inactive”.
The entry for `O=S(=O)(Nc1ccc2nc(-c3ccco3)[nH]c2c1)c1ccccc1` is “inactive”; for `Cc1cc2c(cc1C)NC1=C(N2)O[C@H](c2c[nH]c3ccc(COc4ccccc4)cc23)C1=O` it is “inactive”.
Then `C[C@@H]1CC[C@H]2[C@H](C)[C@H]3[C@H](C[C@H]4[C@@H]5CC=C6C[C@@H](O)CC[C@@]6(C)[C@@H]5C[C@@H](O)[C@]34C)N2C1`, with “inactive”; and `CCc1ccc2oc(-c3ccc(N)cc3)nc2c1`, with “inactive”.
Take `Cc1cccn2c(=O)c3cc(C(=O)N4COCC4(C)C)n(C)c3nc12`: the max fluorescein-equivalent concentration result is “inactive”.
Then `NCC(=O)[C@@H](O)[C@H](O)[C@H](O)CO`, with “inactive”.
Then `COc1ccc(OCC(=O)OCC(=O)Nc2ccc(S(=O)(=O)N3CCCCC3)cc2)cc1`, with “inactive”; and `O=C(O)c1c(Br)c(Br)c(Br)c(Br)c1C1c2ccc(O)cc2Oc2cc(O)ccc21`, with 320 nM (active); and `CCCCOc1ccccc1/C=c1/sc2nc(-c3oc4ccccc4c3C)nn2c1=O`, with “inactive”.
The entry for `CC(=O)NS(=O)(=O)c1ccccc1` is “inactive”.
Consider `Cc1ccc(C(=O)CSc2nc3ccccc3c(=O)n2N)o1`, for which the max fluorescein-equivalent concentration entry is “inactive”.
As to `CC(C)CC(=O)N=C1SC2CS(=O)(=O)CC2N1CCc1ccccc1` (centres undefined), the max fluorescein-equivalent concentration result was “inactive”.
The entry for `CC12CCC(C(=O)N(CCC#N)CCC#N)(CC1=O)C2(C)C` (centres undefined) is “inactive”; for `COCCNC(=O)C(C#N)c1nc2ccccc2nc1N1CCN(Cc2ccc3c(c2)OCO3)CC1` (centres undefined) it is “inactive”.
Then `CC[N+](C)(CC)CCC[n+]1c(-c2ccccc2)c2cc(N)ccc2c2ccc(N)cc21`, with 18 nM (active); and `COc1cccc(-c2nc(Nc3ccncc3)c3ccccc3n2)c1`, with “inactive”.
`COc1ncnc2c1N=C1CC(C)(C)CC(N)=C1S2`: the max fluorescein-equivalent concentration was 47 nM (active).
The entry for `COc1cccc(NC(=O)CN(C)S(=O)(=O)c2ccc(C)cc2)c1` is “inactive”.
With `CCN(CC)S(=O)(=O)c1ccc2nc(CSc3nnnn3-c3ccc(O)cc3)[nH]c2c1`, the max fluorescein-equivalent concentration result is “inactive”.
In the case of `CCOCC(=O)Nc1cc(OC)c(Cl)cc1OC`, the max fluorescein-equivalent concentration result is “inactive”.
Then `COc1cccc(Cn2c(=O)c(C)nc3cnc(Oc4ccccc4)nc32)c1`, with “inactive”; and `Nc1nc2c(ncn2[C@H]2CC[C@@H](CO)O2)c(=O)n1C(=O)c1ccccc1`, with “inactive”.
The entry for `CCC1CCCCN1C(=O)Nc1cccc(NC(=O)N2CCCCC2CC)c1` (centres undefined) is “inactive”; for `CCN(CC(=O)NCc1cccs1)c1nnnn1-c1ccccc1` it is “inactive”.
